Values without a mark were called inactive.
What was measured:
Test in all cases: log2 ratio of Biotin-Ahx-Ub-VS probe labelling (fragment/DMSO); higher = less target engagement (more negative = stronger competition), active = hit call of the paper (q ≤ 0.05, log2 ratio ≤ -1)
Conditions in all cases: compound concentration: 200 uM; treatment time: 3 h
OTUD6B = biological target: T1, OTUD6B (UniProt Q8N6M0)
T1 sequence (whole entry): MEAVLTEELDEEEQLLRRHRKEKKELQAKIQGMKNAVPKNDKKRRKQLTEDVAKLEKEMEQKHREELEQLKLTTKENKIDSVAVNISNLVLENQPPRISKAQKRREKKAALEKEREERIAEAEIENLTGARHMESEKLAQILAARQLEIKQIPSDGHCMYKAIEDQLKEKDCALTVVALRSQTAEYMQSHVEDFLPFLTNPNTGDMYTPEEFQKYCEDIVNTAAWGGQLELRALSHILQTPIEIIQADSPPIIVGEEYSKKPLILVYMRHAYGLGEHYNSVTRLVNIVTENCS
Outline: (§1)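 Triplicate samples of HEK293T lysate, 495 µg each, received fragment at 200 µM or vehicle for 3 h, followed by Biotin-Ahx-Ub-VS (0.5 µM final) for 1 h. After NeutrAvidin enrichment of labelled DUBs and LysC/trypsin digestion, peptides were run by diaPASEF LC-MS/MS. The values are average log2 fragment/vehicle ratios from global-median-normalised Spectronaut label-free quantities, tested by unpaired t-test on proteins having ≥2 unique peptides.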

OTUD7B = biological target: T2, OTUD7B (UniProt Q6GQQ9)
T2 sequence (whole entry): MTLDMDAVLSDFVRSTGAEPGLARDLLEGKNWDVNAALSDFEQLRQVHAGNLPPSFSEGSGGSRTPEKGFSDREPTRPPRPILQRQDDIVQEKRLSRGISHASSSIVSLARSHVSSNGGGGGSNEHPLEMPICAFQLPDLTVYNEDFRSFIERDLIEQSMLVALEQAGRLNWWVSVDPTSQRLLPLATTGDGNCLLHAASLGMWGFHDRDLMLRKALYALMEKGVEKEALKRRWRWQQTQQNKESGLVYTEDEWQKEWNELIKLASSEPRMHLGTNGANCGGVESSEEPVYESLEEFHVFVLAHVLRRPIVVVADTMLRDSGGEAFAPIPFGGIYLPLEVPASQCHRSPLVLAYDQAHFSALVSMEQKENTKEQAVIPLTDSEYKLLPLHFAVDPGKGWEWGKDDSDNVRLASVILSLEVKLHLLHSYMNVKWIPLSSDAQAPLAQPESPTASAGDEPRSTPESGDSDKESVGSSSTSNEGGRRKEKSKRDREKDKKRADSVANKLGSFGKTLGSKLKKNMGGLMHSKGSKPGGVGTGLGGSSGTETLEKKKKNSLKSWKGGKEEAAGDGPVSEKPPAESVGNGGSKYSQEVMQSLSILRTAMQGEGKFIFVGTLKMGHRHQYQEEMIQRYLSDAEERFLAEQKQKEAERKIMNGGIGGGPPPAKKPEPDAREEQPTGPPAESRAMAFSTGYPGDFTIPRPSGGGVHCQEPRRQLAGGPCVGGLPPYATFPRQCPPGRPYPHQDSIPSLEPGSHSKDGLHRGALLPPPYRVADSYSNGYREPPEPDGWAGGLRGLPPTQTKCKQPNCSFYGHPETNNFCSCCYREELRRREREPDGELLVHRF
Outline: as §1

PRPF8 = PRPF8 (UniProt Q6P2Q9)
Outline: as §1

PSMD7 = biological target: T3, PSMD7 (UniProt P51665)
T3 sequence (whole entry): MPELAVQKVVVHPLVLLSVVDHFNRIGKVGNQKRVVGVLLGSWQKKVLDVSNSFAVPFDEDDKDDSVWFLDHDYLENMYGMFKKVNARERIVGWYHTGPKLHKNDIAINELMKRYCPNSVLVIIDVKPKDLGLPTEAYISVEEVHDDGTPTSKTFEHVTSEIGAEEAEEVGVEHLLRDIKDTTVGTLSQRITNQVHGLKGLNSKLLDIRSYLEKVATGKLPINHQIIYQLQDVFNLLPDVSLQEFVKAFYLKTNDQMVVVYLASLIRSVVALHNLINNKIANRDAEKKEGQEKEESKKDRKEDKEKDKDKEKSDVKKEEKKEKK
Outline: as §1

UCHL1 = UCHL1 (UniProt P09936)
Chain of UCHL1 (P09936 whole entry, looked up): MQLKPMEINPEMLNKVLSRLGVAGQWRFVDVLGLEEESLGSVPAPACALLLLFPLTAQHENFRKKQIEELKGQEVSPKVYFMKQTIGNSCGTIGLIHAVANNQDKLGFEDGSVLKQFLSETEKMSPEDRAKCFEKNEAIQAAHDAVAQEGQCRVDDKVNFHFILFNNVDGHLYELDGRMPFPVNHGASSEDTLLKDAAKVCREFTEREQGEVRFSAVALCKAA
Outline: as §1

UCHL3 = biological target: T4, UCHL3 (UniProt P15374)
T4 sequence (whole entry): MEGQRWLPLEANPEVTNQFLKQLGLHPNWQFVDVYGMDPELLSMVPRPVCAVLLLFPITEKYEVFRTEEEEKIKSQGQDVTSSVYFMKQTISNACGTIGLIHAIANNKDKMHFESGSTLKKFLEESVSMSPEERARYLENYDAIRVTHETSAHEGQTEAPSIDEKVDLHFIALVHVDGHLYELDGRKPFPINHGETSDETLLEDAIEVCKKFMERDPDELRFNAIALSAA
Outline: as §1

UCHL5 = biological target: T5, UCHL5 (UniProt Q9Y5K5)
T5 sequence (whole entry): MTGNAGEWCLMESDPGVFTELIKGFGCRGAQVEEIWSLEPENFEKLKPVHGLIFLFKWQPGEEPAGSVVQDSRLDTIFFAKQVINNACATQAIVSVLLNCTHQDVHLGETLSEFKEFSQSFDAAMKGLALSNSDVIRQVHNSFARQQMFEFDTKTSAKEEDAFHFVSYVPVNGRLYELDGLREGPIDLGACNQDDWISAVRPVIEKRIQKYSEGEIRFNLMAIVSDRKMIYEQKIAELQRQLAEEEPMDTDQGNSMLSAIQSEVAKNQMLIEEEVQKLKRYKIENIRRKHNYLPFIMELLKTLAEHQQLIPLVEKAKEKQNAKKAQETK
Outline: as §1

USP10 = USP10 (UniProt Q14694)
Chain of USP10 (Q14694 whole entry): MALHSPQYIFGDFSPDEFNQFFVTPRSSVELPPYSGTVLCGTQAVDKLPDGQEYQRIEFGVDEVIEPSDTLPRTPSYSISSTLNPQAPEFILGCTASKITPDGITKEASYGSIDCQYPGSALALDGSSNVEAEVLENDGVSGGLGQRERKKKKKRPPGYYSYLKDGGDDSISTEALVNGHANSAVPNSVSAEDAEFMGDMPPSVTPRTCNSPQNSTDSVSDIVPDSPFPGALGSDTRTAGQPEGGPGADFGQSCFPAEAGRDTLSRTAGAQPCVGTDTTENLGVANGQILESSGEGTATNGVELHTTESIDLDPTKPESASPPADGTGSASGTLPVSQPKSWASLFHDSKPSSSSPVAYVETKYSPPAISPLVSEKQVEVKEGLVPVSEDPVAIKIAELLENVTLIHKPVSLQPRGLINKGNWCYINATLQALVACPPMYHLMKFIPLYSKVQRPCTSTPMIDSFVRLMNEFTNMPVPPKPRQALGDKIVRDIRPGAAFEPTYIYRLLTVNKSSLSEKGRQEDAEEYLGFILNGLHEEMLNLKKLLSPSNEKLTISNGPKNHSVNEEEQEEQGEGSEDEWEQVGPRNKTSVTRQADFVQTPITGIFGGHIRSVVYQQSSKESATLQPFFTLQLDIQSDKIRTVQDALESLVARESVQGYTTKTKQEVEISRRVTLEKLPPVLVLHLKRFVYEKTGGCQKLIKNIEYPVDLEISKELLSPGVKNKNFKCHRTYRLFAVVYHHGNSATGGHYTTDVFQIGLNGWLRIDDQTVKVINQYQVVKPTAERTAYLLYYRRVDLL
Outline: as §1

USP15 = biological target: T6, USP15 (UniProt Q9Y4E8)
T6 sequence (whole entry): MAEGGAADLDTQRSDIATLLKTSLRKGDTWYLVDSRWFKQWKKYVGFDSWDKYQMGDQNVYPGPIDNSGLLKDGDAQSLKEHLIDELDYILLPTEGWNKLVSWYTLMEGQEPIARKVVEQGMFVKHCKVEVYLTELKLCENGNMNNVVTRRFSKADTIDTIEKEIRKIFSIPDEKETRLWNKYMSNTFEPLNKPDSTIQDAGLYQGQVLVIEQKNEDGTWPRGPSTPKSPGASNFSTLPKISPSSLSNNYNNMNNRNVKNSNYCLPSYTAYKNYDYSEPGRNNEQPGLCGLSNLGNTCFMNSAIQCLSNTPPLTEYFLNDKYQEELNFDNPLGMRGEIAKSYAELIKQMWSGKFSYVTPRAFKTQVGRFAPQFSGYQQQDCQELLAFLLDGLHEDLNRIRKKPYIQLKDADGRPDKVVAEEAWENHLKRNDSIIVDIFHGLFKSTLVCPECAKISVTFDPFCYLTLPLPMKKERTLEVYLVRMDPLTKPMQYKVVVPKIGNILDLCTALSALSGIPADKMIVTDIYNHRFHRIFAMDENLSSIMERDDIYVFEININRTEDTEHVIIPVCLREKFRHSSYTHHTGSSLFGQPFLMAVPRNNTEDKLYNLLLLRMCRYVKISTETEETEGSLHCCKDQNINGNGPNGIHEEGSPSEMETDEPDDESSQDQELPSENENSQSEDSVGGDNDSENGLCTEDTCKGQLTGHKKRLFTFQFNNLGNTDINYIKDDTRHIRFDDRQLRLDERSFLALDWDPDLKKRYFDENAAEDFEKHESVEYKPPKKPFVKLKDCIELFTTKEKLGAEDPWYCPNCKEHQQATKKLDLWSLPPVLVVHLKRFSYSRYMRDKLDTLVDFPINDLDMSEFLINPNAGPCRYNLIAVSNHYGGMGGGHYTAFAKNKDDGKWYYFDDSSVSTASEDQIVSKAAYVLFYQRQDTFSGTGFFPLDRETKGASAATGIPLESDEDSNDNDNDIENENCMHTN
Outline: as §1

USP16 = USP16 (UniProt Q9Y5T5)
Chain of USP16 (Q9Y5T5 whole entry, looked up): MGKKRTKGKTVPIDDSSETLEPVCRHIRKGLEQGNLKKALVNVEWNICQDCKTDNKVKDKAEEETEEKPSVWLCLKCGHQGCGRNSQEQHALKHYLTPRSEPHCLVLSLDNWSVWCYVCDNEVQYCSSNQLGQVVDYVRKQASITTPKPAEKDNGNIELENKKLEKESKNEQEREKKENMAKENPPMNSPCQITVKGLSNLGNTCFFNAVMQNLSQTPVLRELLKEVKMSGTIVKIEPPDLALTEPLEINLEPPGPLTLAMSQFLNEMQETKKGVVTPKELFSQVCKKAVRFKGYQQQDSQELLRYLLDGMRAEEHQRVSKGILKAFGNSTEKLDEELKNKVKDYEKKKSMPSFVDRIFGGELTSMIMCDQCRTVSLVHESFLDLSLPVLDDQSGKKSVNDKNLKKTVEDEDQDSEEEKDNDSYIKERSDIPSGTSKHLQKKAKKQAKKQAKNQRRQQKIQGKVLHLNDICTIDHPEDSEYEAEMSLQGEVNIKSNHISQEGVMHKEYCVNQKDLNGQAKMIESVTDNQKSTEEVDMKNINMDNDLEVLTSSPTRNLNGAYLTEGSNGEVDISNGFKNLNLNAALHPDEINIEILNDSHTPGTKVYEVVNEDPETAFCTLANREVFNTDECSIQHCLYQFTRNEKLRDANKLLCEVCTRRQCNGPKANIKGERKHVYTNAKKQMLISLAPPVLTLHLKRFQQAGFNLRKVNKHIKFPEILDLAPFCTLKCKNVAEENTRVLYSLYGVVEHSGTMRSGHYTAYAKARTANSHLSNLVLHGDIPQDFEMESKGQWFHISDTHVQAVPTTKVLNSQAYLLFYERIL
Outline: as §1

| SMILES | log2 ratio of Biotin-Ahx-Ub-VS probe labelling (OTUD6B) | log2 ratio of Biotin-Ahx-Ub-VS probe labelling (OTUD7B) | log2 ratio of Biotin-Ahx-Ub-VS probe labelling (PRPF8) | log2 ratio of Biotin-Ahx-Ub-VS probe labelling (PSMD7) | log2 ratio of Biotin-Ahx-Ub-VS probe labelling (UCHL1) | log2 ratio of Biotin-Ahx-Ub-VS probe labelling (UCHL3) | log2 ratio of Biotin-Ahx-Ub-VS probe labelling (UCHL5) | log2 ratio of Biotin-Ahx-Ub-VS probe labelling (USP10) | log2 ratio of Biotin-Ahx-Ub-VS probe labelling (USP15) | log2 ratio of Biotin-Ahx-Ub-VS probe labelling (USP16) |
| --- | --- | --- | --- | --- | --- | --- | --- | --- | --- | --- |
| Cl.O=C(CCl)N[C@H]1C[C@@H](n2cccn2)C1 | -0.0562 | -0.797 | 0.13 | 0.118 | -1.11 | 0.478 | -0.14 | 0.0484 | -0.22 | 0.0253 |
| C[C@H]1CN(C(=O)CCl)CCN1C(=O)c1cnn(C)c1.Cl | -0.288 | -0.168 | 0.144 | -0.0809 | -2.38 (active) | 0.376 | -0.259 | 0.0256 | -0.149 | -0.146 |
| Cc1n[nH]c(=O)c2c(NC(=O)CCl)oc(C)c12 | 0.111 | -0.365 | 0.175 | 0.0225 | -0.344 | 0.303 | -0.0452 | -0.0909 | -0.014 | -0.0991 |
| O=C(CCl)NCCc1cccc2ccccc12 | 0.0475 | -0.286 | 0.117 | 0.0665 | -0.978 | 0.331 | -0.029 | -0.0479 | 0.076 | -0.496 |
| Cc1ccc(C)c(Oc2ccc(CNC(=O)CCl)cn2)c1.Cl | -0.139 | -1.04 (active) | -0.126 | -0.306 | -1.3 (active) | -1.04 (active) | -0.435 | -0.166 | -0.359 | -0.0509 |
| Cl.Cn1ncc2c1CCCC2NC(=O)CCl (stereo not given) | -0.272 | -2.04 (active) | 0.261 | 0.0323 | -1.71 (active) | 0.241 | -0.145 | -0.078 | -0.335 | -0.096 |
| CS(=O)(=O)N1CCCN(C(=O)CCl)CC1 | -0.512 | -0.631 | -0.104 | -0.148 | -1.95 (active) | 0.112 | -0.235 | -0.0225 | -0.193 | 0.245 |
